Sensor-assay potency score (higher = more potent) data for 40 sequences are collected here from the OligoGym collection.
Further: reference of the scale not given here.

One experiment has as its target NAGPA. The experiment can be described thus: pooled miR-30 sensor sort-seq; sequence = guide strand. The following applies: shRNA.
Turning to TTGATGTAGATGCTTCCATTAC, the sensor-assay potency score (higher = more potent) is -1.88. The same measure, in the same setting: then AAGCCGAATAGTGCAAGCCGGA, with -1.15; and AGTAGCAAGTCGTCGTCGCGGG, with -1.2.

TCTCGTCACACTCTGTGGCTTG registered a sensor-assay potency score (higher = more potent) of 0.00905. On the same count and under the same terms, then TTCCTCTCTGCTCTGGACAGGA, with -0.227; and TTTCAGCAGGAACTCCGCCATT, with -1.66. Same read-out and setting: next, TTGAGCACAAAGGTGGCAGAGC: -0.854. On the same count and under the same terms, next, TAGGGCAGTAGCAAGTCGTCGT: 0.274.

The target of another experiment is NAGS. The description is as above. Conditions: shRNA.
TAGTCGTCCCTGAGCTTCTTGC displayed a sensor-assay potency score (higher = more potent) of -1.38. Same read-out and setting: next, TTGACCAGGTCCACTAGACGGC: -0.973; TTGCACACCAGGTCCAGGTCGG: -0.37. Same read-out and setting: next, TTTAGAGTGAGTCGAGTTGGGG: -0.776; TGTAGCTTTAGAGTGAGTCGAG: 0.177; TTACTCAGGACCTTATGACTGC: -0.0355.

Turning to TTATTGAGGAAGATGATTTTGG, the sensor-assay potency score (higher = more potent) is -0.526. Turning to TTGATGGGGTTGGTGACCCGGG, the sensor-assay potency score (higher = more potent) was -1.22. Still for that read-out and setting: then TTGAGGAAGATGATTTTGGTGG, with -0.197. Same read-out and setting: then TCACTGTGTTTGAAGTACCAGG, with -0.966; and TCTACCAGCACCTTGCAGCTCT, with 0.351; and TTAGAGTGAGTCGAGTTGGGGT, with -0.187.

A further experiment addresses NAP1L5. The experiment is described as above. The following applies: shRNA.
Sequence TCTTATCGCATCGCTTCTGCAG showed a sensor-assay potency score (higher = more potent) of -1. Still for that read-out and setting: next, TTGAGGGCCAGGACTCGGCATT: -1.45; TTTTTGAGGGCCAGGACTCGGC: -1.25.

Turning to ATACTTTTTTTCCAGAGCCTGA, the sensor-assay potency score (higher = more potent) is -1.24. On the same count and under the same terms, then TTGGATCTTGGCGAGTAGGGGC, with -0.336; and TTGGCTTCTATCTTATCGCATC, with -1.13.

The sequence TTATAGATGTCATTATACTTTT gave a sensor-assay potency score (higher = more potent) of -1.32.

With TATACTTTTTTTCCAGAGCCTG, the sensor-assay potency score (higher = more potent) is -1. Still for that read-out and setting: then TATCTTATCGCATCGCTTCTGC, with 0.0139; and TCTATCTTATCGCATCGCTTCT, with -0.911; and TTCTATCTTATCGCATCGCTTC, with -0.589.

The target in a further experiment is NARF. The experiment is described as above. The following applies: shRNA.
TTATTTGAGCAATTTCACCTGA had a sensor-assay potency score (higher = more potent) of 0.612.

In turn, TTTAGCAGCAAAATAAGGCAAA came in with a sensor-assay potency score (higher = more potent) of -0.927. Same read-out and setting: then TTCTTTTTGACTCTCCAGGATA, with -1.07; and TTTCTTACTACATTCCTTGCGC, with 0.306. Still for that read-out and setting: next, AAATCCGCAGCTATCGTCGTAT: -0.245.

Turning to TTGAGGAAACCACAGAGTCTTC, the sensor-assay potency score (higher = more potent) is -1.68. Still for that read-out and setting: then TTGTTTTCTTACTACATTCCTT, with -0.477.

The sequence ATCCTCGTTGAACAGCTCCTTG showed a sensor-assay potency score (higher = more potent) of -0.97.

On to TGGTGCAATCTTGTCTCGCTGT, for which the sensor-assay potency score (higher = more potent) was -0.584.
